The source of these data is PubChem BioAssay AID1259240 (Keith Lab, Institute of Cancer Science, University of …, 2017).

Values without a mark were called inactive. Activity calls are given as the source filed them. Cut-off read from the data, not from the text of the source: active = fold change mostly below about -2 (no sharp cut-off); inactive = mostly above about -1.8.

The experiment in a line: TERT promoter activity modulators, primary screen, cell-based, luciferase reporter, human (AID 1259240). Particulars: A2780 TERT promoter luciferase reporter, 16 h; at 20 µM, fold versus average of vehicle-only wells.
As to `O=C(Cc1ccc(NC2=NC3CS(=O)(=O)CC3S2)cc1)N1CCN(c2ncccn2)CC1` (stereo not given), the fold change is 1.14.

On to `CCCCN1C(=O)C(O)(CC(=O)c2cccs2)c2ccccc21` (stereo not given), for which the fold change is -1.63.

For `CCCN(CCC)CCCNc1ccc2nncn2n1`, the fold change is 1.

Regarding `COc1ccc(-c2n[nH]c3c2C(c2ccccc2)NC3=O)cc1` (stereo not given), the fold change was -1.24.

As to `Cc1cc(C)c2c(=O)n(CC(=O)N3CCCC3)sc2n1`, the fold change is 1.19.

On to `CN(CC(=O)O)S(=O)(=O)c1cccc2cccnc12`, for which the fold change was -1.07. As to `Cc1cc(Oc2ccccc2)nc(SCC(N)=O)n1`, the fold change was 1.5. As for `CCOc1ccc(N2CC(O)=C(c3nc4ccccc4c(=O)[nH]3)C2=N)cc1`, the compound was called inactive. As to `CC(O)C(Nc1ncnc2ccccc12)C(=O)O` (stereo not given), the fold change was -1.06. Consider `CCOc1cc2c(cc1OCC)C(c1cc(OC)c(OC)c(OC)c1)CC(=O)N2` (stereo not given), for which the fold change is -1.02.

As to `COc1ccc2cc3c(N)nn(C(=O)CSc4ccncc4)c3nc2c1`, the fold change is -1.05. The same measure, in the same setting: the figure for `Cn1c(=O)c(=O)n(C)c2cc(S(=O)(=O)N3CCCC3C(=O)NC3CCCCC3)ccc21` (stereo not given) is 1.05; for `O=C1C2CCCCC2C(=O)N1c1nc2nc(-c3ccccc3)cc(=O)n2[nH]1` (stereo not given) it is 1.17.

As for `O=C1CC(c2ccc(F)c(F)c2)c2cc3c(cc2N1)OCO3` (stereo not given), the fold change was 1.27. For the compound `Cc1nn2c3cc(N4CCOCC4)ccc3nc2c2ccccc12`, the fold change was -2.16 (active).

As to `Cc1nc(SCc2c(F)cccc2Cl)c2c(=O)n(C)c(=O)n(C)c2n1`, the fold change was 1.27.

As to `N#Cc1cn(CC(=O)NCCc2c[nH]c3ccccc23)c2ccccc12`, the fold change is -1.14. On to `COc1ccc(-c2cc(N3C(=O)Nc4ccccc4N3O)n[nH]2)cc1OC`, for which the fold change was 1.2. On the same count and under the same terms, for `Cc1cc(C(=O)NC2CCCCC2)on1` the value was 1.39; for `COC(=O)CSc1nnc2sc3ccccc3n12`, -1.32; for `COc1ccccc1CNc1nc2ccccc2n2nnnc12`, -3.71 (active). In the case of `COc1ccc(NC(=O)Nc2c(C)n(C)n(-c3ccccc3)c2=O)cc1`, the fold change was -1.33. Take `COC(=O)CCn1nc(-c2ccc(Cl)cc2)c2ccccc2c1=O`: the fold change was -1.07.

For `Cc1cc(C)cc(NC(=O)CC(C)CC2=NS(=O)(=O)c3ccccc3N2)c1` (stereo not given), the fold change was -1.03. As to `COc1ccc(C(=O)CSc2nnc(Cc3cc(=O)[nH]c(=O)[nH]3)n2-c2ccc(Cl)cc2)cc1`, the fold change is -1.34.

As to `Cc1nn(CC(=O)Nc2sc3c(c2C#N)CCCCC3)c(C)c1[N+](=O)[O-]`, the fold change is -1.25.

Take `CCOC(=O)Cn1c(=O)oc2cc(S(=O)(=O)NC3CCCC(C)C3C)ccc21` (stereo not given): the fold change is 1.21. In the case of `COC(=O)c1nc2n(n1)C(c1cccc(Br)c1)C1=C(CCCC1=O)N2` (stereo not given), the compound was classed as inactive. `c1coc(CSc2nc3ccccc3n3cnnc23)c1`: the fold change is 1.16.

Regarding `Cn1c(CC(=O)NC(C)(C)CO)c(Sc2ccccc2)c2ccccc21`, the fold change was -2.11 (active). Regarding `COc1ccc(Nc2ncc(F)c(N3CCOCC3)n2)cc1`, the fold change is -3.37 (active). Take `CNC(=O)CN1C(=O)COc2ccc(S(=O)(=O)N3CCOCC3)cc21`: the fold change is -1.1.

For `Cc1cc(NC(=O)c2onc(C)c2Cl)n(-c2ccccc2)n1`, the fold change is 1.18. `O=C(CN1C(=O)COc2ccc(S(=O)(=O)N3CCCCCC3)cc21)N1CCC2(CC1)OCCO2`: the fold change is -1.25. With `CC(=O)N(C1=C(N(C)C)C(=O)c2ccccc2C1=O)c1cc(C)cc(C)c1`, the fold change was -1.54. Turning to `COc1ccc2c(c1)NC(=O)C2(O)C(F)(F)F` (stereo not given), the fold change is 2.17 (active).

With `c1ccc(Nc2c(-c3ccc(N4CCOCC4)cc3)nc3cnccn23)cc1`, the fold change was 1.08. Take `CC(C)OCCCNc1nc(-c2ccccc2)nc2ccccc12`: the fold change was -1.24.

Regarding `CCN1CCN(C(=O)c2cc3c(=O)[nH]c4ccccc4c3n2C)CC1`, the fold change was 1.05. Take `Cc1ccc(-c2cc(C(F)F)n3ncc(C(=O)N4CC(C)OC(C)C4)c3n2)cc1` (stereo not given): the fold change was -2.07 (active).
